# Test results reported in PubChem BioAssay (NCATS).
# Values joined by “and” are separate entries in the source; they are usually repeats but may differ in a detail not shown here. Identical values can stand only once. Results filed as inconclusive are left out. Entries that show only a call come without a potency. Active and inactive are the calls of the source. Calls come from the whole dose curve; as a rule, active = well fitted inhibition curve with a large enough effect; inconclusive = small, poorly fitted or top-dose-only effect; inactive = no such curve, though single readings can be large or run the other way.
# Test: Primary qHTS for inhibitors of nuclear receptor binding SET domain protein 2 (NSD2) in an RCH-ACV wild type WT cells (2C) (AID 1645877); note: nearly all actives have a fitted effect of over 70% in size
# Conditions: RCH-ACV (leukaemia line) NSD2 WT (2C) viability, CellTiter-Glo, 72 h; series mostly up to 44.9 µM
# Potency is the fitted concentration of half-maximal effect.
row,Structure (SMILES),Potency
1,C=CC(=O)Nc1cccc(Nc2nc(Nc3ccc(N4CCN(C(C)=O)CC4)cc3OC)ncc2C(F)(F)F)c1,2.9 µM (active)
2,CN(C)C1CCN(C(=O)c2ccc(NC(=O)Nc3ccc(-c4nc(N5CCOCC5)nc(N5CCOCC5)n4)cc3)cc2)CC1,0.0332 µM (active)
3,O=C(C(c1ccccc1)c1ccccc1)N1CCN(CC(O)COc2cccc3ncccc23)CC1 (stereo unspecified),14.5 µM (active) and 20.9 µM (active)
4,Cc1cc(Cl)ccc1COc1ccnn1-c1cc(C(=O)O)ccn1,inactive
5,FC(F)(F)c1ccc(Nc2nc(-c3c(C(F)(F)F)nc4ccccn34)cs2)cc1,0.372 µM (active)
6,CC(C)(C#N)c1ccc(N2C(=O)OCc3cnc4ccc(-c5cnc6ccccc6c5)cc4c32)cc1,0.817 µM (active)
7,COc1cc(O)cc(/C=C/c2ccc(O[C@@H]3O[C@H](CO)[C@@H](O)[C@H](O)[C@H]3O)cc2)c1,7.96 µM (active)
8,CCC(O)(C(=O)OCc1ccccc1NC(=O)CCC(=O)O)C(C)O (stereo unspecified),inactive
9,CC12CCC3c4ccc(O)cc4CCC3C1CC(OC1OC(C(=O)O)C(O)C(O)C1O)C2O (stereo unspecified),inactive
10,O=C1Nc2ccccc2C(O)(c2ccccc2)C1O (stereo unspecified),inactive
11,C[C@@H]1CC[C@]2(C(=O)O[C@@H]3O[C@H](CO)[C@@H](O)[C@H](O)[C@H]3O)CC[C@]3(C)C(=CCC4[C@@]5(C)C[C@@H](O)[C@H](O)[C@](C)(C(=O)O)C5CC[C@]43C)[C@@H]2[C@]1(C)O (stereo partly specified),inactive
12,Nc1nc2c(ncn2[C@@H]2O[C@H](CO)[C@@H](O)[C@H]2O)c(=O)[nH]1,inactive
13,COC(=O)CCC(=O)OC[C@]1(C)CCC[C@@]2(C)C3CC[C@]4(C)C=CC3(CCC12)C4 (stereo partly specified),inactive
14,COc1ccc(C(=O)Nc2ncc(-c3ccc(C(=O)O)cc3)s2)cc1,1.84 µM (active)
15,C=C(C)C1CCC2(C(=O)O)CCC3(C(=O)O)C(CCC4C5(C)CCC(O)C(C)(C(=O)O)C5CCC43C)C12 (stereo unspecified),inactive
16,CC(C)CN(C[C@@H](O)[C@H](Cc1ccccc1)NC(=O)O[C@@H]1CO[C@H]2OCC[C@H]21)S(=O)(=O)c1ccc(N)cc1,inactive

row,Structure (SMILES),Potency
1,Cc1cc(O)cc(O[C@@H]2O[C@H](CO)[C@@H](O)[C@H](O)[C@H]2O)c1,inactive
2,C/C=C/C1=CC2=C(CO1)C(=O)C(C)(O)C(OC(=O)c1c(C)cc(OC)cc1O)C2 (stereo unspecified),4.5 µM (active)
3,CC1=CC(=O)CC(C)(C)[C@@]1(O)CC[C@@H](C)O[C@@H]1O[C@H](CO)[C@@H](O)[C@H](O)[C@H]1O,inactive
4,COc1ccc(N(C)c2nc(C)nc3ccccc23)cc1,0.0118 µM (active)
5,C[C@@H]1O[C@@H](O[C@H]2[C@@H]3C=CO[C@@H](O[C@@H]4O[C@H](CO)[C@@H](O)[C@H](O)[C@H]4O)[C@@H]3[C@@]3(CO)O[C@@H]23)[C@H](OC(=O)/C=C/c2ccccc2)[C@H](O)[C@H]1O,inactive
6,CNCc1ccc(-c2cc(-c3nc(-c4ccc(S(=O)(=O)C(C)C)cc4)cnc3N)on2)cc1,183 nM (active) and 93.4 nM (active)
7,CC1=CC2/C=C(\C)CC[C@@H](O)[C@@H](O)[C@@H]3O[C@@H]3C(=O)[C@]23C(=O)N[C@@H](CC(C)C)[C@@H]3[C@@H]1C (stereo partly specified),inactive
8,CC(C)(C)OC(=O)N1CCC(OCc2nc(-c3ccncc3)no2)CC1,inactive
9,CC(C)(C)c1ccc(S(=O)(=O)Nc2ccc(Cl)cc2C(=O)c2cc[n+]([O-])cc2)cc1,inactive
10,CC1(C)CC[C@]2(C(=O)O)CC[C@]3(C)C(=CCC4[C@@]5(C)CC[C@H](O[C@@H]6O[C@H](CO)[C@@H](O)[C@H](O)[C@H]6O[C@@H]6O[C@H](CO)[C@@H](O)[C@H](O)[C@H]6O)[C@@](C)(CO)C5CC[C@]43C)[C@@H]2C1 (stereo partly specified),inactive
11,O=C(c1ccc2nccnc2c1)N1CCCCC1,inactive
12,C/C=C/c1ccc(O[C@@H]2O[C@H](CO)[C@@H](O)[C@H](O)[C@H]2O)c(OC)c1,inactive
13,O=C(O)CC1CCC(c2ccc(-c3ccc4nc(C(=O)NCc5ccc(OC(F)(F)F)cc5)cn4c3)cc2)CC1 (stereo unspecified),inactive
14,CC(=O)OC1CC2(C)C3=CCC4(C)C5C(O)C(O)C(C(C)C)C5(C)CCC4(C)C3CCC2C(C)(C)C1OC1OC(CO)C(O)C(O)C1O (stereo unspecified),inactive
15,CC1(C)CC[C@]2(C(=O)O[C@@H]3O[C@H](CO)[C@@H](O)[C@H](O)[C@H]3O)CC[C@]3(C)C(=CCC4[C@@]5(C)C[C@@H](O)[C@H](O)C(C)(C)C5[C@H](O)C[C@]43C)[C@@H]2[C@@H]1O (stereo partly specified),inactive
